# Hit rate of the full screen: of about 5,500 compounds, about 2,000 (36%) were called active. Another 18% or so got no clear call; they are omitted. This is one part of the list. A number with no mark means an inactive call. Cut-off read from the data, not from the text of the source: active = normalized growth mostly below about 0.91 (no sharp cut-off); inconclusive = no clear call, values can overlap the other calls; inactive = mostly above about 0.92.
# Test: chemical genetic growth profiling, strain panel (AID 1159580);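 note: tested at 20 µM; growth read once vehicle control cultures reached saturation at 30 °C; 1 = growth at the plate median or of vehicle wells; lower values mean less growth of the strain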
# Conditions: S. cerevisiae deletion strains, growth OD
# [1] = locus YAR019C, strain CDC15, active compounds read low
# [2] = locus YBL105C, strain PKC1, active compounds read low
# [3] = locus YBR135W, strain CKS1, active compounds read low
# [4] = locus YBR136W, strain MEC1, active compounds read low
# [5] = locus YBR160W, strain CDC28, active compounds read low
# [6] = locus YDL017W, strain CDC7, active compounds read low
# [7] = locus YDL028C, strain MPS1, active compounds read low
# [8] = locus YDL101C, strain DUN1, active compounds read low
# [9] = locus YDL108W, strain KIN28, active compounds read low
# [10] = locus YDL132W, strain cdc53, active compounds read low
# [11] = locus YDL214C, strain PRR2, active compounds read low
# [12] = locus YDR052C, strain DBF4, active compounds read low
# [13] = locus YDR054C, strain cdc34, active compounds read low
# [14] = locus YDR226W, strain ADK1, active compounds read low
# [15] = locus YDR477W, strain SNF1, active compounds read low
# [16] = locus YER123W, strain YCK3, active compounds read low
# [17] = locus YER133W, strain GLC7, active compounds read low
# [18] = locus YFL009W, strain cdc4, active compounds read low
# [19] = locus YFL029C, strain CAK1, active compounds read low
# [20] = locus YFR003C, strain YPI1, active compounds read low
# [21] = locus YFR019W, strain FAB1, active compounds read low
# [22] = locus YFR028C, strain CDC14, active compounds read low
# [23] = locus YGR040W, strain KSS1, active compounds read low
# [24] = locus YGR052W, strain FMP48, active compounds read low
# [25] = locus YGR092W, strain DBF2, active compounds read low
# [26] = locus YHR030C, strain SLT2, active compounds read low
# [27] = locus YHR079C, strain IRE1, active compounds read low
# [28] = locus YHR082C, strain KSP1, active compounds read low
# [29] = locus YHR205W, strain SCH9, active compounds read low
# [30] = locus YIL147C, strain SLN1, active compounds read low
# [31] = locus YJL095W, strain BCK1, active compounds read low
# [32] = locus YJL128C, strain PBS2, active compounds read low
# [33] = locus YJL157C, strain FAR1, active compounds read low
# [34] = locus YJR016C, strain ILV3, active compounds read low
# [35] = locus YJR066W, strain TOR1 (second series), active compounds read low
# [36] = locus YJR066W, strain TOR1, active compounds read low
# [37] = locus YKL048C, strain ELM1, active compounds read low
# [38] = locus YKL067W, strain YNK1, active compounds read low
# [39] = locus YKL101W, strain HSL1, active compounds read low
# [40] = locus YKL193C, strain SDS22, active compounds read low
# [41] = locus YKL203C, strain TOR2, active compounds read low
# [42] = locus YLR113W, strain HOG1, active compounds read low
# [43] = locus YLR133W, strain CKI1, active compounds read low
# [44] = locus YLR403W, strain SFP1, active compounds read low
# [45] = locus YML070W, strain DAK1, active compounds read low
# [46] = locus YMR001C, strain CDC5, active compounds read low
# [47] = locus YMR205C, strain PFK2 (second series), active compounds read low
# [48] = locus YMR277W, strain FCP1, active compounds read low
# [49] = locus YNL006W, strain LST8, active compounds read low
# [50] = locus YNL020C, strain ARK1, active compounds read low
# [51] = locus YNL161W, strain CBK1, active compounds read low
# [52] = locus YNL183C, strain NPR1, active compounds read low
# [53] = locus YNL207W, strain RIO2, active compounds read low
# [54] = locus YNL222W, strain SSU72, active compounds read low
# [55] = locus YNL307C, strain MCK1 (second series), active compounds read low
# [56] = locus YOL078W, strain AVO1, active compounds read low
# [57] = locus YOL136C, strain PFK27, active compounds read low
# [58] = locus YOR061W, strain CKA2, active compounds read low
# [59] = locus YOR119C, strain RIO1, active compounds read low
# [60] = locus YOR231W, strain MKK1, active compounds read low
# [61] = locus YOR329C, strain SCD5, active compounds read low
# [62] = locus YPL031C, strain PHO85, active compounds read low
# [63] = locus YPL153C, strain RAD53, active compounds read low
# [64] = locus YPL204W, strain HRR25, active compounds read low
# [65] = locus YPL209C, strain IPL1, active compounds read low
# [66] = locus YPL256C, strain CLN2, active compounds read low
# [67] = locus YPR025C, strain CCL1, active compounds read low
# [68] = locus YPR106W, strain ISR1, active compounds read low
# [69] = locus YPR111W, strain DBF20, active compounds read low
# [70] = strain NNK1, active compounds read low
# [71] = strain TSCII, active compounds read low
structure (smiles),measurement,setting,value
CC(=O)ON=C1c2cc([N+](=O)[O-])ccc2-c2ccc([N+](=O)[O-])cc21,normalized growth,[1],0.948
same,normalized growth,[2],0.942
same,normalized growth,[3],0.949
same,normalized growth,[4],0.939
same,normalized growth,[5],0.955
same,normalized growth,[6],0.954
same,normalized growth,[7],0.933
same,normalized growth,[8],0.963
same,normalized growth,[9],0.937
same,normalized growth,[10],0.971
same,normalized growth,[11],0.85
same,normalized growth,[12],0.953
same,normalized growth,[13],0.942
same,normalized growth,[14],0.983
same,normalized growth,[15],0.729
same,normalized growth,[16],0.793
same,normalized growth,[17],0.867
same,normalized growth,[18],0.966
same,normalized growth,[19],0.948
same,normalized growth,[20],0.935
same,normalized growth,[21],0.933
same,normalized growth,[22],0.963
same,normalized growth,[23],0.702
same,normalized growth,[24],0.793
same,normalized growth,[25],0.426 (active)
same,normalized growth,[26],0.788 (active)
same,normalized growth,[27],0.825
same,normalized growth,[28],0.796
same,normalized growth,[29],0.858
same,normalized growth,[30],0.93
same,normalized growth,[31],0.778
same,normalized growth,[32],0.917
same,normalized growth,[33],0.835
same,normalized growth,[34],0.939
same,normalized growth,[35],0.682
same,normalized growth,[36],0.76
same,normalized growth,[37],0.892
same,normalized growth,[38],0.864
same,normalized growth,[39],0.761
same,normalized growth,[40],0.945
same,normalized growth,[41],0.843
same,normalized growth,[42],0.789 (active)
same,normalized growth,[43],0.879
same,normalized growth,[44],0.776
same,normalized growth,[45],0.852
same,normalized growth,[46],0.942
same,normalized growth,[47],0.865
same,normalized growth,[48],0.936
same,normalized growth,[49],0.953
same,normalized growth,[50],0.836
same,normalized growth,[51],0.952
same,normalized growth,[52],0.745
same,normalized growth,[53],0.93
same,normalized growth,[54],0.939
same,normalized growth,[55],0.691
same,normalized growth,[56],0.95
same,normalized growth,[57],0.866
same,normalized growth,[58],0.751
same,normalized growth,[59],0.817
same,normalized growth,[60],0.848
same,normalized growth,[61],0.942
same,normalized growth,[62],0.701
same,normalized growth,[63],0.724
same,normalized growth,[64],0.749
same,normalized growth,[65],0.948
same,normalized growth,[66],0.891
same,normalized growth,[67],0.947
same,normalized growth,[68],0.964
same,normalized growth,[69],0.957
same,normalized growth,[70],0.944
same,normalized growth,[71],0.943
CCCCN(C)C(=O)c1cc([N+](=O)[O-])cc2c1-c1ccc([N+](=O)[O-])cc1C2=C(C#N)C#N,normalized growth,[1],0.984
same,normalized growth,[2],0.988
same,normalized growth,[3],0.985
same,normalized growth,[4],0.977
same,normalized growth,[5],0.979
same,normalized growth,[6],0.985
same,normalized growth,[7],0.976
same,normalized growth,[8],0.98
same,normalized growth,[9],0.974
same,normalized growth,[10],0.969
same,normalized growth,[11],0.983
same,normalized growth,[12],0.975
same,normalized growth,[13],0.98
same,normalized growth,[14],0.994
same,normalized growth,[15],0.972
same,normalized growth,[16],0.942
same,normalized growth,[17],0.984
same,normalized growth,[18],0.983
same,normalized growth,[19],0.98
same,normalized growth,[20],0.984
same,normalized growth,[21],0.961
same,normalized growth,[22],0.98
same,normalized growth,[23],0.978
same,normalized growth,[24],0.953
same,normalized growth,[25],0.944
same,normalized growth,[26],0.968
same,normalized growth,[27],0.957
same,normalized growth,[28],1.04
same,normalized growth,[29],0.976
same,normalized growth,[30],0.982
same,normalized growth,[31],0.868
same,normalized growth,[32],0.959
same,normalized growth,[33],0.988
same,normalized growth,[34],0.973
same,normalized growth,[35],0.971
same,normalized growth,[36],0.973
same,normalized growth,[37],0.98
same,normalized growth,[38],0.971
same,normalized growth,[39],0.951
same,normalized growth,[40],0.977
same,normalized growth,[41],1.01
same,normalized growth,[42],0.871
same,normalized growth,[43],0.99
same,normalized growth,[44],0.966
same,normalized growth,[45],0.94
same,normalized growth,[46],0.977
same,normalized growth,[47],0.985
same,normalized growth,[48],0.976
same,normalized growth,[49],0.983
same,normalized growth,[50],0.985
same,normalized growth,[51],0.983
same,normalized growth,[52],0.968
same,normalized growth,[53],0.979
same,normalized growth,[54],0.978
same,normalized growth,[55],0.907
same,normalized growth,[56],0.968
same,normalized growth,[57],0.941
same,normalized growth,[58],0.971
same,normalized growth,[59],1.03
same,normalized growth,[60],0.876
same,normalized growth,[61],0.99
same,normalized growth,[62],0.967
same,normalized growth,[63],0.986
same,normalized growth,[64],0.958
same,normalized growth,[65],0.986
same,normalized growth,[66],0.968
same,normalized growth,[67],0.982
same,normalized growth,[68],0.985
same,normalized growth,[69],0.993
same,normalized growth,[70],0.994
same,normalized growth,[71],0.98

# Source: PubChem BioAssay AID1159580 (chemical genetic matrix, 2015)
